Assay outcomes as filed in PubChem.
Most compounds without a hit are left out; they make up all but 5.3% or so of the library.
SUMO Mot1 rescue: SUMOylation pathway inhibition by Mot1-301 growth rescue; 320,000 tested, 1% active; growth rescue, % at 18.8 µM; S. cerevisiae Mot1-301 growth rescue, ATP luminescence, 38.5C; percent above DMSO median, 100 means doubled;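 active means every valid replicate shows activation above 250% relative to neutral control wells; inactive means the rest, any valid replicate at or below 250%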;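 further: OY570 slx delta 5 strain wells were the positive control but not used for scaling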
HIF activator: HIF pathway transcriptional activation. U2OS HRE-luciferase reporter, luminescence; normalized: DMSO 0%, desferrioxamine 100%. activation, % at 7.5 µM (by protocol). 300,000 tested, 0.32% active. AID 1910;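 active means mean activation of at least 10% of the iron chelator positive control signal, with at least half of replicates also reaching 10%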
ALR H2O2 inh: inhibitors of human sulfhydryl oxidase ALR; inhibition, % (concentration not given with the values); 290,000 tested, 3.8% active; AID 485317; P55789; purified ALR, DTT oxidation, H2O2 HRP-luminol luminescence;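 active means mean replicate inhibition above about 79%, with every replicate also reaching it, limit read from the data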
Target sequence (P55789 whole entry, looked up): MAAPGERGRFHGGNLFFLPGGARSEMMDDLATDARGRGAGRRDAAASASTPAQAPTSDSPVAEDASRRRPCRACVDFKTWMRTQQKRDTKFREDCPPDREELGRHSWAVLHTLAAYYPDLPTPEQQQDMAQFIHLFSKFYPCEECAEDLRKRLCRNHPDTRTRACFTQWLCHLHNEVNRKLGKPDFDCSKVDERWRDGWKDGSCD
PfM18AAP inh-1: blocks P. falciparum M18 aspartyl aminopeptidase; inhibition, % at 7.35 µM; AID 1822; 290,000 tested, 1.2% active; recombinant PfM18AAP, H-Glu-NHMec fluorogenic cleavage;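 active means inhibition above the campaign mean inhibition over all tested compounds plus 3 SD, cut at about 28% in these data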;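 further: 0% = plate median of test compound wells and 100% = 2 mM ZnCl2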
PfM18AAP inh-2: confirmation of Plasmodium falciparum M18 aspartyl aminopeptidase inhibitors | 2,400 tested, 28% active | AID 2170 | shares compounds with PfM18AAP inh-1 | inhibition, % at 7.35 µM | recombinant PfM18AAP, H-Glu-NHMec fluorogenic cleavage;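 active means mean inhibition over replicate wells above the hit cutoff set for the earlier primary screen, cut at about 29% in these data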;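 further: 0% = median of test compound wells and 100% = 2 mM ZnCl2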
CTSL1 counter: Cathepsin L (human) inhibition, confirmation; 2,400 tested, under 10 active; shares compounds with PfM18AAP inh-1; purified cathepsin L1, Z-Leu-Arg-MCA fluorescence; inhibition, % at 5.96 µM;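 active means average inhibition across replicates above the hit cutoff set in the earlier primary screen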;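 further: 0% = median of test compound wells and 100% = Z-Phe-Ala-diazomethylketone 1 µM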
Target sequence (P07711 whole entry, looked up): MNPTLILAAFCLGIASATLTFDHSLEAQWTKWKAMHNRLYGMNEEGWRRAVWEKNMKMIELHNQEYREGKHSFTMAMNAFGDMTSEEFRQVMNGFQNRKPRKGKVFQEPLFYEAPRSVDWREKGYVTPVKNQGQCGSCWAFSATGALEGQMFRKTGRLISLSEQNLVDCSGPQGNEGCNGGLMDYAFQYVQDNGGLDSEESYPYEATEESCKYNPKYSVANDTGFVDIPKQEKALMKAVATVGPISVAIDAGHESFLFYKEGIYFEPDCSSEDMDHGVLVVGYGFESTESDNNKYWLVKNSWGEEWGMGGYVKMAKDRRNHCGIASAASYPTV
* hit, by the source's call.

`CC(C)N=c1scc(-c2cccs2)n1/N=C/c1ccc(O)c(O)c1O` gave SUMO Mot1 rescue -5.7, ALR H2O2 inh 87.7*, PfM18AAP inh-1 38.7*, PfM18AAP inh-2 -40.4 and CTSL1 counter -3.2.
`COc1cc(-c2cc(=O)c3c(O)c(OC)c(OC)c(O)c3o2)ccc1O` gave SUMO Mot1 rescue -6.8, HIF activator -0.5, ALR H2O2 inh 98.8*, PfM18AAP inh-1 49.1*, PfM18AAP inh-2 31.7* and CTSL1 counter 2.8.
`CC(=O)OC[C@]12CC[C@H]3[C@@](C)(CC[C@H]4C(C)(C)CCC[C@]34C)[C@@H]1C[C@H](C1=CC(=O)O[C@@H]1OC(C)=O)O2` gave SUMO Mot1 rescue 101.9 and ALR H2O2 inh 3.1.
Screening CCn1c(N)c(C(=O)NC)sc1=S returned SUMO Mot1 rescue -7.5, HIF activator -1.7, ALR H2O2 inh 98.5*, PfM18AAP inh-1 49.9*, PfM18AAP inh-2 37.4* and CTSL1 counter -0.7.
For C/C(=N\NS(=O)(=O)c1ccc(Br)cc1)c1ccncc1 the results were SUMO Mot1 rescue -10.8, HIF activator -0.6, ALR H2O2 inh -6.8, PfM18AAP inh-1 53.2*, PfM18AAP inh-2 13.5 and CTSL1 counter -5.4.
`CN(C(=O)COC(=O)c1ccccc1SCC(=O)NC1CCCCCCC1)C1CCS(=O)(=O)C1` (stereo not given) gave SUMO Mot1 rescue -0.7, HIF activator 0.0, ALR H2O2 inh -3.6 and PfM18AAP inh-1 -6.9.
`CCOC(=O)c1c(NC(=O)CSc2ncn[nH]2)sc(C(C)=O)c1C` gave SUMO Mot1 rescue -31.5, HIF activator 0.2, ALR H2O2 inh -5.4, PfM18AAP inh-1 33.0*, PfM18AAP inh-2 23.4 and CTSL1 counter 5.0.
For CCOC(=O)c1nc(NNC(C)=O)sc1C the results were SUMO Mot1 rescue -9.8, HIF activator 0.2, ALR H2O2 inh 13.1, PfM18AAP inh-1 36.8*, PfM18AAP inh-2 -3.1 and CTSL1 counter -1.5.
CCCn1cnnc1CNC(=O)C1CCC(=O)N(CCc2ccc(OC)cc2)C1 (stereo not given) was read as SUMO Mot1 rescue -3.2, HIF activator -0.4, ALR H2O2 inh -1.1 and PfM18AAP inh-1 -11.3.
For COc1ccccc1S(=O)(=O)Cc1ccc(C(=O)N2CCN(c3ccc(C)cc3)C(C)C2)o1 (stereo not given) the results were SUMO Mot1 rescue 11.1, HIF activator 0.0, ALR H2O2 inh 72.8 and PfM18AAP inh-1 -5.8.
Screening Cc1nnc(N/N=C/c2cc(C)n(-c3ccc(F)cc3)c2C)n1N returned SUMO Mot1 rescue 16.5, HIF activator 0.6, ALR H2O2 inh -169.9, PfM18AAP inh-1 53.3*, PfM18AAP inh-2 22.9 and CTSL1 counter -6.2.
For COc1cc(SC)ccc1C(=O)N1CCN(c2ccc(O)cc2)CC1 the results were SUMO Mot1 rescue 48.0, HIF activator 2.0, ALR H2O2 inh 98.7*, PfM18AAP inh-1 37.4*, PfM18AAP inh-2 -10.3 and CTSL1 counter -1.6.
Cc1ccsc1C(=O)OC(C)C(=O)Nc1ccc(Cl)cn1 (stereo not given) was read as SUMO Mot1 rescue 36.2 and ALR H2O2 inh 1.5.
`CCC(CC)=C(C#N)C(=O)NC1CCCCC1` gave SUMO Mot1 rescue 3.3, HIF activator 1.0, ALR H2O2 inh 1.4 and PfM18AAP inh-1 -2.8.
Screening c1ccc(SCc2nc3ccccc3[nH]2)cc1 returned SUMO Mot1 rescue -7.2, HIF activator 0.1, ALR H2O2 inh 25.1 and PfM18AAP inh-1 1.5.
CC(=O)Nc1ccc(NC(=O)CCC(=O)Oc2ccc(C)cc2)cc1 was read as SUMO Mot1 rescue -1.5, HIF activator -0.1, ALR H2O2 inh 8.8 and PfM18AAP inh-1 -9.3.
`COc1ccc(C2CC(=O)N3CN(c4ccc(C)c(Cl)c4)CSC3=C2C#N)cc1OC` (stereo not given) gave SUMO Mot1 rescue -2.2, HIF activator 1.4, ALR H2O2 inh -7.8, PfM18AAP inh-1 34.6*, PfM18AAP inh-2 -3.6 and CTSL1 counter -1.7.
Screening O=C(COC(=O)c1cc(-c2ccco2)nc2ccccc12)NCc1ccccc1 returned SUMO Mot1 rescue 1.3, HIF activator 1.0, ALR H2O2 inh 25.6 and PfM18AAP inh-1 -44.6.
Screening COc1ccc2[nH]c(=O)c(CN(C(=O)C3CCCO3)c3ccc(C)cc3)cc2c1 (stereo not given) returned SUMO Mot1 rescue 0.6, HIF activator 0.1, ALR H2O2 inh -6.3 and PfM18AAP inh-1 -4.3.
`NC(=S)Nc1cc(Cl)ccc1Cl` gave SUMO Mot1 rescue 2.1, HIF activator -0.4, ALR H2O2 inh -2.8 and PfM18AAP inh-1 -9.4.
O=C(O)C1C2CCC(O2)C1C(=O)Nc1ccc(OC(F)F)cc1 (stereo not given) was read as SUMO Mot1 rescue -6.5, HIF activator -0.1, ALR H2O2 inh -10.3 and PfM18AAP inh-1 -0.7.
For O=C1CCN(CCc2ccccc2)CCN1[C@H](CSc1ccc(Br)cc1)c1ccccc1 the results were SUMO Mot1 rescue 6.6 and HIF activator 0.5.
`O=C(Nc1ccccc1Cl)c1cc2ccccc2o/c1=N\O` gave SUMO Mot1 rescue 3.5, HIF activator -7.7, ALR H2O2 inh 0.7, PfM18AAP inh-1 36.9*, PfM18AAP inh-2 18.6 and CTSL1 counter 1.0.
Screening Cc1ccc(OCC(=O)n2cnnc2N)c(C)c1 returned SUMO Mot1 rescue -4.1, HIF activator 0.6, ALR H2O2 inh -2.4, PfM18AAP inh-1 57.1*, PfM18AAP inh-2 53.5* and CTSL1 counter -4.3.
For O=C(NC(=S)Nc1cccc(Cl)c1Cl)C1CC1 the results were SUMO Mot1 rescue 21.9, HIF activator 0.2, ALR H2O2 inh 2.2 and PfM18AAP inh-1 6.2.
`O=C1c2ccccc2C(=O)N1/N=C/c1ccc(O)c(O)c1` gave SUMO Mot1 rescue -5.7, HIF activator 0.4, ALR H2O2 inh 98.7*, PfM18AAP inh-1 56.7*, PfM18AAP inh-2 68.3* and CTSL1 counter 5.2.
For Cc1ccc(NC(=O)Nn2cnnc2)cc1Cl the results were SUMO Mot1 rescue -10.5, HIF activator 0.1, ALR H2O2 inh -4.6, PfM18AAP inh-1 68.8*, PfM18AAP inh-2 53.8* and CTSL1 counter -1.9.
Screening COc1cccc(C2C3=C(CC(C)(C)CC3=O)Nc3n[nH]c(C)c32)c1 (stereo not given) returned SUMO Mot1 rescue 3.7, HIF activator -0.8, ALR H2O2 inh 14.6 and PfM18AAP inh-1 1.7.
Cc1ccc(C)c(Nc2cc(C)nc3ccccc23)c1 was read as SUMO Mot1 rescue -4.7 and HIF activator 0.0.
For CSCC(=O)N1CCCC(N2CCN(c3ccc(F)cc3)CC2)C1 (stereo not given) the results were SUMO Mot1 rescue -1.2, HIF activator 0.5, ALR H2O2 inh 58.6 and PfM18AAP inh-1 4.5.
Screening CCOC(=O)C(NC(=O)N(C)C)(Nc1sc(C)c(CC)c1C#N)C(F)(F)F (stereo not given) returned SUMO Mot1 rescue 163.3, HIF activator 0.7, ALR H2O2 inh 28.4, PfM18AAP inh-1 48.9*, PfM18AAP inh-2 0.7 and CTSL1 counter -1.8.
Screening Cc1cc(-c2ccccc2C(=O)NC2CCCCC2)on1 returned SUMO Mot1 rescue 36.7, HIF activator -0.4 and PfM18AAP inh-1 1.7.
`COCCCNC(=S)NNC(=S)Nc1ccccc1` gave SUMO Mot1 rescue 2.5, HIF activator 0.3, ALR H2O2 inh 96.4*, PfM18AAP inh-1 40.4*, PfM18AAP inh-2 -14.1 and CTSL1 counter 5.6.
